In PubChem BioAssay (NCI) one finds growth data, which are given here for 40 compounds.

This is part of a sample that, as a whole, favours compounds with a hit. Of some 83,000 tested, about 20% had one in any assay.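 Activity criterion: percent growth below 10, measured after cells in 96-well plates were exposed to a single compound concentration for 48 hours.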 Activity calls are given as the source filed them.

In the test the test system is NCI-H23 lung. Kind of test: NCI-60 one-dose screen, 48 h (100 = growth as untreated, 0 = no growth, -100 = all killed). Particulars: 10 µM unless noted. The protocol:
Growth inhibition of the NCI-H23 human Non-Small Cell Lung tumor cell line is measured as a screen for anti-cancer activity. Cells are grown in 96 well plates and exposed to the test compound for 48 hours. Compounds are tested at a single concentration, which is 10^-5 M for most compounds. The reported endpoint is percent growth (GI% or GIPRCNT), where numbers from 0 - 100% represent growth inhibition, and numbers from -100% - 0 represent cell death. For example, a value of 40 represents 60% growth inhibition. A value of 0 means no net growth occurred over the course of the experiment. A value of -40 indicates 40% of cells at the beginning of the experiment died by the end of the experiment. A value of -100 means all cells are dead at the end of the experiment.
NCI-60 Human Tumor Cell Lines Screen was performed using the standard one-dose NCI protocol, which is described in more detail at https://dtp.cancer.gov/discovery_development/nci-60/default.htm.
Compounds with GIPRCNT values below 10 were considered active. Activity score was based on GIPRCNT using the following formula: […]
Score is 0 for GIPRCNT values of 100 or above, 50 for GIPRCNT values of 0, and 100 for GIPRCNT values of -100.
Turning to `OC(c1cc(C(F)(F)F)nc2c(C(F)(F)F)cccc12)C1CCCCN1` (stereo not given), the growth is 78.4% (inactive).
For the compound `Cc1nn(-c2ccccc2)c2nc(Cl)c(/C=C/C(=O)c3ccccc3)c(-c3ccccc3)c12`, the growth is 102% (inactive).
Next, `O=Cc1c[nH]c2ccc(NC(=O)OCc3ccccc3)cc12`: 95.4% (inactive); `CCCn1cnc2c1c(=O)n(CCCCC(C)=O)c(=O)n2C`: 105% (inactive); `Cc1nn(-c2ccc(Cl)cc2)c2nc3c(nc12)C(=O)C(=O)c1ccccc1-3`: 75.5% (inactive).
The figure for `CCCCCCCCCCCCCCCCCC1=NC(C)(C)CN1CCO` is 38.9% (inactive); for `Clc1ccc2nc(Cl)c3ccccc3c2c1` it is 84.6% (inactive); for `COc1cccc(/C=C2\COc3ccc(O)c(O)c3C2=O)c1OC` it is 60.5% (inactive).
Take `[O-]/[N+](=C\C=C\c1ccccc1)c1ccccc1`: the growth is 103% (inactive).
Regarding `C=C(C)[C@@H]1C[C@H](O)Cc2cc(Cl)cc(Cl)c2N1`, the growth was 103% (inactive).
Take `O=C(Nc1nc(-c2ccc(Cl)cc2)cs1)c1cc(O)c(O)c(O)c1`: the growth was 42.2% (inactive).
With `CN1CCN(Cc2ccc(NC(=O)c3[nH]ncc3Nc3ccnc4ccnn34)cc2)CC1`, the growth was 62.3% (inactive).
Next, `CC(=O)O[C@H]1C(=O)[C@@]2(C)C([C@H](OC(=O)c3ccccc3)[C@]3(O)C[C@H](OC(=O)[C@H](O)[C@@H](NC(=O)c4ccccc4)c4ccccc4)C(C)=C1C3(C)C)[C@]1(OC(C)=O)CO[C@@H]1C[C@@H]2O` (stereo not given in full): 27.9% (inactive); `COc1ccc2[nH]cc(/C=C3/C(=O)Nc4ccc(F)cc43)c2c1`: 75.8% (inactive).
Next, `Cn1cc(-c2csc(-c3cn(C)c4ncccc34)n2)c2cc(F)cnc21`: 70.5% (inactive).
Consider `COC1=CC(c2ccc[nH]2)=N/C1=C\c1[nH]c(C)c(C(=O)CCC(=O)Oc2ccc3c(c2)CCC2C3CC[C@]3(C)C(=O)CC[C@@H]23)c1C` (stereo not given in full), for which the growth is 73.5% (inactive).
Regarding `Cn1cc(-c2csc(-c3cn(C)c4ncccc34)n2)c2cc(Br)cnc21`, the growth is 82% (inactive).
In the case of `Cc1c(N(C)CS(=O)(=O)O)c(=O)n(-c2ccccc2)n1C`, the growth was 109% (inactive).
Take `COc1ccc2[nH]cc(/C=C3/C(=O)Nc4ccc(Cl)cc43)c2c1`: the growth is 37.8% (inactive).
Consider `CC(=O)n1c2ccccc2c2ccccc21`, for which the growth is 93.7% (inactive).
`COc1cc(/C=C/c2nnc(-c3cc(-c4ccccc4)n[nH]3)o2)cc(OC)c1OC`: the growth is 92.6% (inactive).
For `Nc1ccc2c3c(cccc13)-c1ccccc1-2`, the growth was 97.7% (inactive).
Take `c1ccc(Nc2nnc(-c3cc(-c4cccnc4)n(-c4ccccc4)n3)s2)cc1`: the growth is 78.6% (inactive).
Regarding `CCOc1cc(C(C)(C)C)ccc1C1=N[C@H](c2ccc(Cl)cc2)[C@H](c2ccc(Cl)cc2)N1C(=O)N1CCN(CC#Cc2cccc3c2CN([C@@H]2CCC(=O)NC2=O)C3=O)CC1`, the growth is 77% (inactive).
The figure for `Cn1c(=O)c2c(nc(Br)n2CCC(=O)Nc2ccc(F)cc2)n(C)c1=O` is 101% (inactive); for `O=C1OCCCCCCCCCC#Cc2ccccc21` it is 97% (inactive); for `O=C(C(=O)N1CCOCC1)c1ccc(OC2OC(CO)C(O)C(O)C2O)cc1` (stereo not given) it is 106% (inactive).
As to `Fc1ccc(-c2nnc(/C=C/c3cn(-c4ccccc4)nc3-c3ccccc3)o2)cc1`, the growth was 88% (inactive).
For the compound `O=C(Nc1ccc(Nc2ccncc2)cc1)c1ccc(Nc2ccnc3ccc([N+](=O)[O-])cc23)cc1[N+](=O)[O-]`, the growth was 83% (inactive).
Turning to `COc1ccc(/C=C2\COc3ccc(O)c(O)c3C2=O)cc1OC`, the growth is 41% (inactive).
The figure for `CCCc1cc(=O)n2c(C(=O)Nc3ccccc3OC)c(C(=O)Nc3ccc(F)cc3)sc2n1` is 63% [30 µM] (inactive).
As for `CCC(CCC(C)C1CCC2C3CC=C4CC(O)CCC4(C)C3CCC12C)C(C)C` (stereo not given) (tested in a mixture with another compound), the growth is 112% (inactive).
Take `S=C(Nc1ccc(C2=NCCN2)cc1)Nc1ccc(C2=NCCN2)cc1`: the growth is 82.7% (inactive).
On to `CCOC(=O)/C(=C/c1ccccc1)C(=O)c1ccccc1`, for which the growth was 82.4% (inactive).
As for `CCOC(=O)C1=C(C)N2C(=NC3=C(CCC/C3=C\c3ccc(Cl)cc3)C2c2ccc(Cl)cc2)S1` (stereo not given), the growth was 10.9% (inactive).
The figure for `CO[C@H]1/C=C/O[C@@]2(C)Oc3c(C)c(O)c4c(O)c(c(/C=N/N5CCN(C)CC5)c(O)c4c3C2=O)NC(=O)/C(C)=C\C=C\C(C)[C@H](O)[C@@H](C)[C@@H](O)[C@@H](C)[C@@H](OC(C)=O)[C@@H]1C` (stereo not given in full) is 96.3% (inactive); for `CN(C)c1cccc2c(S(=O)(=O)N[C@H]3CC[C@H]4[C@@H]5CCc6cc(O)ccc6[C@H]5CC[C@]34C)cccc12` it is 40.8% (inactive); for `CCOC(=O)/C=C(/C)Sc1cc(O)c2ccccc2c1O` it is -71.4% (active).
Regarding `CCN(CC)CCCNCCCNc1cc(OC)cc2cccnc12`, the growth is 94.2% (inactive).
In the case of `O=c1ccn(C2OC(CO)C(O)C2F)c(=O)[nH]1` (stereo not given), the growth is 90.5% (inactive).
